Results reported in PubChem BioAssay (NCI).
This is part of a sample that, as a whole, favours compounds with a hit. Of some 83,000 tested, about 20% had one in any assay.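 Negative percent growth values reflect cell death: -40 means 40% of the cells present at the start died, and -100 means all died.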 A number with no mark means an inactive call. Calls of active or inactive are those of the source. How the source made its calls: active means growth percent below 10; inactive means the rest.

Key:
Assay in all cases: NCI-60 one-dose screen, 48 h (100 = growth as untreated, 0 = no growth, -100 = all killed)
Details in all cases: 10 µM unless noted
NCI-H23 lung = test system: NCI-H23 lung
NCI-H226 lung = test system: NCI-H226 lung
NCI-H322M lung = test system: NCI-H322M lung
HOP-62 NSCLC = test system: HOP-62 NSCLC
NCI-H460 lung = test system: NCI-H460 lung
HOP-92 NSCLC = test system: HOP-92 NSCLC
A549/ATCC NSCLC = test system: A549/ATCC NSCLC
786-0 renal = test system: 786-0 renal
COLO 205 colon = test system: COLO 205 colon

| SMILES | growth (NCI-H23 lung) | growth (NCI-H226 lung) | growth (NCI-H322M lung) | growth (HOP-62 NSCLC) | growth (NCI-H460 lung) | growth (HOP-92 NSCLC) | growth (A549/ATCC NSCLC) | growth (786-0 renal) | growth (COLO 205 colon) |
| --- | --- | --- | --- | --- | --- | --- | --- | --- | --- |
| COc1ccc2nc(-c3ccc(Cl)cc3)cc(-c3nnc(SCC(=O)Nc4ccc(C(C)=O)cc4)n3-c3ccccc3)c2c1 | 100% | 99.1% | 91.5% | 100% | 102% | 111% | 93.2% | 91.4% | 101% |
| Cc1nn2c(/C=C3/C(=O)Nc4cc(Cl)ccc43)c(-c3ccccc3)nc2s1 | 34.9% | 95.2% | 31% | 20.4% | 13.6% | -27.8% (active) | -28.7% (active) | -74.8% (active) | 21.8% |
| O=C(/C=C/c1ccc(C(F)(F)F)cc1)c1ccc(Nc2nc(NCCO)nc(NCCO)n2)cc1 | 84.3% | 75.3% | 74.8% | 22.3% | 82.8% | 99.3% | 34.9% | 30.4% | 37.3% |
| Cc1sc2nc(N3CCCCC3)[nH]c(=O)c2c1C | 95.8% | 88% | 102% | 93.3% | 101% | 93.8% | 83.2% | 94.1% | 100% |
| CC1(C)CC2(C)CC(=O)C1C(C(=O)O)C2C(=O)O (stereo unspecified) | 106% | 107% | 104% | 105% | 112% | 113% | 109% | 123% | 107% |
| Cc1nn(-c2ccccc2)cc1/C=C1\SC(N2CCCCC2)=NC1=O | 104% | 86.7% | 100% | 103% | 95.2% | 76.7% | 90.1% | 83.6% | 66.9% |
| CCOC(=O)CNC(=O)C1(NC(=O)CNC(=O)OCc2ccccc2)CCCC1 | 105% | 115% | 109% | 112% | 112% | 96.2% | 89.8% | 94.9% | 120% |
| CCOC(=O)/C(=C/CC/C(C)=C/CC/C(C)=C/CCc1ccoc1)CC(=O)N1CCCCC1 | 66.4% | 73% | -91.8% (active) | 86% | -56.4% (active) | -11.2% (active) | 5.91% (active) | 86.3% | 1.9% (active) |
| COc1ccc2c(=O)c(OC)c(-c3cc(OC)c(OC)c(OC)c3)oc2c1 | 86.4% | 91.3% | 89.1% | 82.8% | 102% | 46.5% | 44.1% | 67.8% | 129% |
| CC(=O)N1N=C(c2ccc(Cl)cc2)CC1c1c(C)nn(-c2ccccc2)c1N(C)Cc1ccccc1 (stereo unspecified) | 78.3% | 67% | 91.4% | 74.3% | 79% | 55.2% | 53.5% | 84.7% | 74.9% |
| CC1CC=CCC1C1OCC(C)(C)CO1 (stereo unspecified) | 108% | 99.9% | 105% | 89.3% | 109% | 106% | 96.7% | 97.6% | 111% |
| N#Cc1ccccc1C#Cc1ccccc1C#Cc1ccc(OCCCCCCOc2ccc(C#Cc3ccccc3C#Cc3ccccc3C#N)cc2)cc1 | 99.4% | 102% | 105% | 103% | 116% | 91.6% | 94% | 98.4% | 119% |
| CCc1nn2c(-c3ccc(Cl)cc3C)c(-c3cc(OC)c(OC)c(OC)c3)nc2s1 | 88.9% | 87% | 69.7% | 84.7% | 84.8% | 58.1% | 82.7% | 72.9% | 81.2% |
| CC(NNC(=S)N1CCCCCC1)c1ccc2ccccc2n1 (stereo unspecified) | 60.9% | 45.3% | 27.2% | 42.7% | 12.5% | 65.7% | 13.9% | 40% | 20.1% |
| COc1ccc(NC(=O)c2ccccc2-c2ccccc2)c(C(N)=O)c1 | 53.7% | 70.2% | 58.7% | 45.3% | 17% | 57.3% | 46.5% | 28.5% | 9.95% (active) |
| CCCCCCCCCCCCCCCCCC1=NC(C)(CO)CO1 (stereo unspecified) | 98.2% | 91.1% | 90.4% | 95.9% | 103% | 79.8% | 89.6% | 92.3% | 101% |
| COc1ccc(C(=O)/C=C/c2cccc(Nc3ccnc4cc(Cl)ccc34)c2)cc1 | 43.2% | 54.3% | 49.6% | 18.8% | 31.6% | 29.1% | 29.4% | -35.4% (active) | 45.1% |
| CCCCCc1c(C)[nH]c(/C=C2\N=C(c3ccc[nH]3)C=C2OCc2ccccc2)c1C | -67.3% [100 µM] (active) | -42.5% [100 µM] (active) | -94.6% [100 µM] (active) | -91.9% [100 µM] (active) | -40.4% [100 µM] (active) | -77.6% [100 µM] (active) | -70% [100 µM] (active) | -75.7% [100 µM] (active) | -84% [100 µM] (active) |
| Nc1nc(Nc2ccccc2SSc2ccccc2Nc2nc(N)nc(-c3cccc(Cl)c3)n2)nc(-c2cccc(Cl)c2)n1 | 78.6% | 82.7% | 91.8% | 7.83% (active) | 89.9% | 105% | -24.8% (active) | 99.1% | 119% |
| CCCCCN1C(=O)CCC1=O | 110% | 101% | 110% | 92.9% | 120% | 79.3% | 99% | 111% | 99.4% |
| COc1ccc(-c2cnc(SCC(=O)Nc3ccc(-c4nc5ccccc5s4)cc3)n2-c2ccc(OC)cc2)cc1 | 101% | 105% | 102% | 106% | 110% | 93.6% | 101% | 102% | 112% |
| O=c1ccn(C2CC=C(CO)O2)c(=O)[nH]1 (stereo unspecified) | 91.9% | 95.7% | 95.9% | 102% | 124% | 38.1% | 106% | 93.4% | 106% |
| O=C(Nc1ccc2c(c1)C(=O)c1ccccc1-2)c1ccccc1 | 95% | 97.6% | 101% | 44.3% | 87.4% | 82.1% | 100% | 52.1% | 97.8% |
| COc1ccc2nc(NC(=O)CN3CCn4c(nnc4C(F)(F)F)C3)sc2c1 | 91.6% | 92.2% | 98.5% | 88.1% | 99.5% | 101% | 88.4% | 96.9% | 109% |
| C/C(=C\CCc1ccoc1)CC/C=C(\C)CCCN1CCSCC1 | 64.6% | 80% | 7.95% (active) | 97.5% | 10.1% | 73.3% | 28.4% | 91.6% | 51.1% |
| O=C(Nc1nc2c(C(F)(F)F)cccc2s1)c1cc(Cl)ccc1O | 3.47% (active) | -3.02% (active) | 4.87% (active) | -7.84% (active) | 2.33% (active) | -27.8% (active) | 3.66% (active) | 1.42% (active) | -69.9% (active) |
| CC1CN(C2CCCCC2)C(=O)NC1=O (stereo unspecified) | 114% | 101% | 80.5% | 108% | 114% | 92% | 104% | 110% | 101% |
| CCOC(=O)Nc1ccc2c3c(cccc13)-c1ccccc1-2 | 42.8% | 63.1% | 50.6% | 45.1% | 19.2% | 81.6% | 47% | 44.1% | 24.3% |
| O=C1N=C(N2CCOCC2)S/C1=C\c1cn(-c2ccccc2)nc1-c1ccccc1 | 95.2% | 78.8% | 73.3% | 68.5% | 67.3% | 94.6% | 94.8% | 25.6% | 122% |
